In all, about 300,000 compounds went through this assay and about 37,000 (12%) were called active. What follows is part of a selection rich in actives, with near analogues and random picks from the rest. Unmarked numbers belong to inactive results. Rule as the data show it: active = max response mostly above about 13% (no sharp cut-off); inactive = mostly below about 14%.
Test: Cycloheximide Counterscreen for Small Molecule Inhibitors of Shiga Toxin; also: read at 38.3 µM for the half of the compounds with a filed dose; 0% is about no effect
Conditions: cell reporter, cycloheximide protein synthesis inhibition counterscreen; stronger effect = higher value

SMILES | max response
COC(=O)c1ccc(C(=O)OC)c(NC(=S)N2CCCCC2)c1 | 1.84%
COc1ccc(-c2c(C#Cc3ccccc3)c3ccccc3n2C)cc1 | 40% (active)
O=C(C1=C(O)C(=O)N(CCOCCO)C1c1ccccn1)c1cccs1 (stereo unspecified) | 15.5% (active)
CC1=C[C@H]2Cc3cc(C)cc(C)c3S(=O)(=O)[C@@H]2C=C1 | -2.12%
CCc1cccc(NC(=O)CCNS(=O)(=O)c2cccc3nonc23)c1 | -2.33%
C=C(C)CSc1nnc(-c2ccc(C)cc2)n1N | 37.8% (active)
N#CCC(=O)N/N=C/c1cn(Cc2ccc3ccccc3c2)c2ccccc12 | 1.05%
CC(=O)C1=C(O)C(=O)N(c2ccc(S(N)(=O)=O)cc2)C1c1ccccc1F (stereo unspecified) | -0.999%
COc1cc(C2C(C(=O)c3ccco3)=C(O)C(=O)N2c2cc(C)on2)ccc1OCc1ccccc1 (stereo unspecified) | -4.25%
C=CCNC(=O)c1sc(SC)cc1-c1ccc(Cl)cc1 | -0.634%
CCCCNC(=O)CN1C(=O)NC(Cc2ccccc2)(Cc2ccccc2)C1=O | -4.58%
O=C(c1cccnc1)N(c1cc2sc(=O)oc2c2ccccc12)S(=O)(=O)c1ccccc1 | -2.05%
COc1ccc(CCNc2nc(-c3cccc(NC(C)=O)c3)cs2)cc1OC | 10.5%
Cc1cccc(C)c1N1C(=O)CN(Cc2ccccc2)C1=S | -2.32%
C=CCOc1cccc(C2NC(=O)c3ccccc3O2)c1 (stereo unspecified) | 11.8%
CCOc1cccc(-n2nnnc2-c2ccc(OC)cc2)c1 | -3.31%
Cc1ccc(N(CC(=O)NCC2CCCO2)C(=O)CNS(=O)(=O)c2ccc(Cl)cc2)cc1 (stereo unspecified) | -3.88%
COc1ccccc1N=Cc1c(O)c2ccccc2oc1=O | 9.95%
CCn1c(C)cc(=O)cc1-c1ccc(Cl)cc1 | -3.63%
CCn1c2ccccc2c2cc(NC(=O)CNC)ccc21 | -0.552%
COc1cccc(/C=C2\Sc3ccc(C(=O)NCC4CCCO4)cc3N(C)C2=O)c1 (stereo unspecified) | 6.25%
O=C(c1cnn(-c2ccc(Cl)cc2)c1)c1ccccc1O | 60.1% (active)
Cc1cccc(NC(=O)Cn2c(=O)n(Cc3ccccc3)c(=O)c3c(C)c(C)sc32)c1 | -2.17%
Cc1ccc(Oc2nc(-c3ccccn3)nc3ccccc23)cc1 | 25% (active)
Cc1ccc(OCC(=O)Nn2cnc3ccccc32)cc1 | 8.71%
O=[N+]([O-])c1ccc2oc(-c3cccc(O)c3)nc2c1 | 46.9% (active)

SMILES | max response
Cc1cccc(NC(=O)c2sc(-c3ccccc3)nc2-c2ccc([N+](=O)[O-])cc2)c1 | -2.46%
O=C(c1ccc(S(=O)(=O)c2ccccc2)cc1)N1CCCCCC1 | -1.02%
CCC(C)C(=O)Nc1ccccc1N1CCN(c2ccc(F)cc2)CC1 (stereo unspecified) | 5.61%
CC(=O)Nc1ccc(C(=O)OCC(=O)Nc2ccc([N+](=O)[O-])cc2C(F)(F)F)cc1 | -3.83%
O=C(NCCO)C(=O)NCC(c1ccc2c(c1)OCO2)N1CCN(c2ccc(F)cc2)CC1 (stereo unspecified) | -1.46%
O=c1[nH]c(CSc2ccccc2)nc2c1oc1ccccc12 | -1.34%
COC(=O)c1sc(N2CCN(Cc3ccccc3)CC2)nc1N | -1.52%
Cc1ccc2c(c1)N(CC(=O)N1CCC(O)CC1)C(=O)CO2 | -1.82%
Cc1noc(C)c1/C=N/Nc1ccc2ccccc2n1 | 39.1% (active)
Cc1ccccc1C(OCCN(C)C)C1CCCCC1 (stereo unspecified) | -3.58%
C/C(=N\Nc1nc2ccccc2[nH]1)c1cccs1 | 36.7% (active)
Cc1cccc(NC(=S)N2CCCC(c3nc4ccccc4[nH]3)C2)c1 (stereo unspecified) | 2.24%
O=C(CS(=O)(=O)c1cn(Cc2ccc(Cl)cc2)c2ccccc12)N1CCOCC1 | -4.25%
O=c1[nH]cccc1-c1nc2ccccc2n1Cc1ccc(Cl)cc1 | -10.6%
Cn1c(SCC(=O)C(C)(C)C)nnc1-c1ccccn1 | 18.9%
N#Cc1nc(COc2ccc(-c3ccccc3)cc2)oc1NCc1cccnc1 | 9.29%
O=C(Nc1ccccc1-c1nc2ccccc2[nH]c1=O)c1cccs1 | 0.926%
COc1ccccc1C(=O)Nc1ccnn1C1CCN(C(=O)C(C)(C)C)CC1 | 2.22%
Cc1nn(-c2ccccc2)c(Cl)c1C(=O)Nc1ccccc1 | 24.4% (active)
Cc1cccc(C2=N/C(=C/c3cccs3)C(=O)O2)c1 | 29.6% (active)
Brc1ccccc1C1Nc2cccc3cccc(c23)N1 | -2.34%
COc1ccc(CN(Cc2ccco2)S(=O)(=O)c2ccc(S(=O)(=O)N3CCCC3)cc2)cc1 | -2.84%
Cn1c2ccccc2c(=O)c2c(=O)n(Cc3ccco3)c(COc3ccccc3)nc21 | -1.78%
O=C(c1cc(S(=O)(=O)N2CCOCC2)ccc1Cl)N1CCOCC1 | -3.17%
c1cc(-c2nn[nH]n2)ccc1CN1CCCCC1 | -1.37%
